This note sets out measurements from PubChem BioAssay.

The test system of experiment [1] is TRPC4 beta (transient receptor potential cation channel C4), mouse. As to the kind of experiment: TRPC4 cation channel opening, retest – cell-based, Fluo4 calcium, HEK293 TRPC4beta/mu-opioid, duplicates, 10 µM, confirmation (AID 2426;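 active = fluorescence ratio normalized to control raised more than 50% in primary screen plus both repeat runs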;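 for activation: percent rise of integrated ratio over buffer wells lacking compound which define 0%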). The conditions noted are these: Fluo4 calcium fluorescence, at 10 µM; hits give high values.
Experiment [2] concerns transient receptor potential cation channel C4 beta (TRPC4), mouse. As to the kind of experiment: TRPC4 cation channel opening, second retest – cell-based, second round, Fluo4, HEK293 TRPC4beta/mu-opioid, 1 µM, confirmation (AID 2461;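 active = primary screen active and over 50% activation in each of two duplicate runs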;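 for activation: 0% = wells without test compound as baseline of integrated fluorescence ratio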). The conditions noted are these: Fluo4 calcium fluorescence, at 1 µM; hits give high values.
Experiment [3] deals with TRPC4 (transient receptor potential cation channel C4 beta), mouse. Put plainly: potentiation of DAMGO EC20 TRPC4 response – cell-based, second round, Fluo-4, HEK293 TRPC4beta/mu-opioid, 1 µM, confirmation (AID 2554;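 active = primary screen hit whose fluorescence ratio, in both repeats, exceeds the weak agonist control mean by 3 SD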). The note with it: DAMGO EC20, Fluo-4 calcium flux, at 1 µM; hits give high values.
Experiment [4] deals with TRPC4 beta (transient receptor potential cation channel C4), mouse. Put plainly: potentiation of DAMGO EC20 TRPC4 response – cell-based, Fluo-4, HEK293 TRPC4beta/mu-opioid, confirmation (AID 2555;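 active = primary screen hit whose calcium fluorescence ratio, in both repeats, exceeds the weak agonist control mean by 3 SD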). The note with it: DAMGO EC20, Fluo-4 calcium flux, at 10 µM; hits give high values.
Experiment [5] deals with Short transient receptor potential channel 4 (Mus musculus) (UniProt Q9QUQ5). Put plainly: blockers of DAMGO-evoked TRPC4 calcium flux – cell-based, Fluo4, HEK293 TRPC4beta/mu-opioid, confirmation (AID 2636;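 active = calcium signal cut by more than 3 SD below the full-agonist control yet still positive, in both repeats and the earlier primary screen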). The conditions noted are these: at 10 µM; hits give high values.
Short transient receptor potential channel 4 (Mus musculus), sequence (Q9QUQ5 whole entry, looked up): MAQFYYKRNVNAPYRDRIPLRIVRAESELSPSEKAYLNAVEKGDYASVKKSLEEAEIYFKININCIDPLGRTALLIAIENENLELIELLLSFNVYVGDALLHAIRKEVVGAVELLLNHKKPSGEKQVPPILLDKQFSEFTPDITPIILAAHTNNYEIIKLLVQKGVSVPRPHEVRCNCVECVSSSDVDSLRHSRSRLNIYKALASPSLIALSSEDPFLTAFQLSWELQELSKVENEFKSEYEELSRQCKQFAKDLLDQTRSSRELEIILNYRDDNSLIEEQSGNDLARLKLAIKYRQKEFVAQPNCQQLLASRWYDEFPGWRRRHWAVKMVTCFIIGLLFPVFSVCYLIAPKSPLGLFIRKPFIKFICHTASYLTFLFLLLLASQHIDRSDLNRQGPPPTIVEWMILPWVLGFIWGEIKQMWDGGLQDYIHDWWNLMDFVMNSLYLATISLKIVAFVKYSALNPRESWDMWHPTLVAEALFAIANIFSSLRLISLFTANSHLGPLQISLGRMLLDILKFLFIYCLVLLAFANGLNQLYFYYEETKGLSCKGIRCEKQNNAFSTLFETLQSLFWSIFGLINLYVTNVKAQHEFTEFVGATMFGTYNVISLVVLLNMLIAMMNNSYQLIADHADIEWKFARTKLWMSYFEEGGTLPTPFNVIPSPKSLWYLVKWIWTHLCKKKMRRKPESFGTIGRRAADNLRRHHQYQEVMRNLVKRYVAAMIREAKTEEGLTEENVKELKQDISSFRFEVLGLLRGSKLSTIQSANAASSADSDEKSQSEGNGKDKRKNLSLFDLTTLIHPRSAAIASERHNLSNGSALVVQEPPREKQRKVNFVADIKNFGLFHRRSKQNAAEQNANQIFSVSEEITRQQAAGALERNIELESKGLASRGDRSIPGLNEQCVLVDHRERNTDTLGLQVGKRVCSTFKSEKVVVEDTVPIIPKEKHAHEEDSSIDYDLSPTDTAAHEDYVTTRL
Experiment [6] shares this target. Put plainly: blockers of DAMGO-evoked TRPC4 calcium flux – cell-based, second round, Fluo4, HEK293 TRPC4beta/mu-opioid, 1 µM, confirmation (AID 2637;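 active = calcium signal ratio cut to more than 3 SD under the fully stimulated control mean yet still positive, in both repeats and the primary screen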). The note with it: at 1 µM; hits give high values.
Experiment [7] has the same target. As to the kind of experiment: potentiation of DAMGO-evoked TRPC4 calcium signal – cell-based, HEK293 TRPC4/mu-opioid, Fluo-4 calcium, EC20 DAMGO, dose response (AID 434941;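 active = earlier screen potentiator hit that boosts the TRPC4 ion channel at some dose, with a dose response; inactive = no potentiation, no dose response, or not a prior hit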;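 note: calcium entry triggered by an EC20 dose of DAMGO at the co-expressed mu-opioid receptor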).
For experiment [8] the target is unchanged. As to the kind of experiment: block of DAMGO-driven TRPC4 calcium entry – cell-based, HEK293 TRPC4/mu-opioid, Fluo-4 calcium, dose response (AID 434942;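 active = primary screen inhibitor hit that blocks the TRPC4 channel at some tested dose, yielding a dose curve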).
Experiment [9] concerns the target Short transient receptor potential channel 6 (Mus musculus) (UniProt Q61143). Put plainly: TRPC6 blockade by TRPC4 inhibitor hits – cell-based, HEK293, membrane potential dye, duplicate, selectivity assay for TRPC4 inhibitor project, confirmation (AID 434948;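 active = active in primary screen and both duplicates, each dropping signal beyond three positive-control SD with fluorescence still positive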). The conditions noted are these: HEK293 TRPC6, membrane potential dye fluorescence, at 10 µM, stimulated with maximal-effect acetylcholine; hits give high values.

Experiment [10] has the same target. As to the kind of experiment: TRPC6 opening by TRPC4 activator hits – cell-based, HEK293, membrane potential dye, duplicate, selectivity assay for TRPC4 activator project, confirmation (AID 434950;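 active = membrane potential signal rise above negative control mean plus 3 SD in both duplicates, also active in the earlier TRPC4 screen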;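 for activation: 0% = buffer only wells and 100% = acetylcholine maximal-effect wells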). The note with it: HEK293 TRPC6, membrane potential fluorescence, at 10 µM; activation: hits give high values; outcome: activation.
The target is the same in experiment [11]. As to the kind of experiment: positive modulators of mouse TRPC6 channel – HEK293 cells, membrane potential dye, duplicate, selectivity assay for TRPC4 potentiator project, confirmation (AID 434952;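 active = compound raising the membrane signal above positive-control mean plus 3 SD in both repeats, and a primary screen hit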). The note with it: HEK293 TRPC6, membrane potential dye fluorescence, at 10 µM, maximal acetylcholine added after compound; hits give high values.
The target in experiment [12] is Short transient receptor potential channel 4 (Mus musculus) (UniProt Q9QUQ5). As to the kind of experiment: calcium flux activators in TRPC4/5HT1a cells, counter-screen for TRPC4 activator project, cell-based, second counter screen, HEK293 TRPC4/5HT1a, Fluo-4 (AID 434977;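 active = calcium signal rise above buffer-control mean plus 5 SD in both duplicates, and also a hit in the primary screen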;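 for activation: plate controls were assay buffer for no effect and maximal serotonin response for full effect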). The note with it: Fluo-4 calcium flux, at 10 µM; hits give high values.
The nature of experiment [13]: serotonin-gated TRPC4 signal block – cell-based, second counter screen, HEK293 TRPC4/5HT1a, Fluo-4, counter-screen for TRPC4 inhibitor project, confirmation (AID 434978;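 active = primary screen active whose calcium signal fell more than 3 SD beyond the full-serotonin control mean in both duplicate plates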;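 note: serotonin given first at submaximal then at maximal dose after compound preincubation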). The conditions noted are these: Fluo-4 calcium flux, at 10 µM, serotonin added to trigger calcium flux; hits give high values.
In experiment [14] the test system is TRPC4 (mouse), co-expressed with 5HT1a in HEK293. Put plainly: enhancement of serotonin-evoked TRPC4 response – cell-based, second counter screen, HEK293 TRPC4/5HT1a, Fluo-4, counter-screen for TRPC4 potentiator project, confirmation (AID 434979). The note with it: Fluo-4 calcium flux, at 10 µM, serotonin added at its EC20 dose; hits give high values.
Experiment [15] in a line: nonspecific calcium rise without TRPC4 – cell-based, HEK293 mu-opioid receptor line, counter-screen for TRPC4 activator project, confirmation (AID 449723;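 active = hit in primary screen, with calcium signal over 5 SD above buffer well mean in both duplicates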;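 note: counter screen cells carry the mu-opioid receptor alone and lack TRPC4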). The conditions noted are these: HEK293 mu-opioid cells, Fluo-4 calcium fluorescence, at 10 µM; hits give high values.
The nature of experiment [16]: nonspecific potentiation of DAMGO calcium response – cell-based, HEK293 mu-opioid receptor line, counter-screen for TRPC4 allosteric potentiator project, confirmation (AID 449724;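 active = calcium signal rise more than 3 SD above the low-dose agonist control mean, in both duplicate plates and the primary screen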;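 note: HEK293 cells carrying mu-opioid receptor only with no TRPC4 channel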). The note with it: HEK293 mu-opioid receptor cells, Fluo-4 calcium flux, at 10 µM, compound added before EC20 DAMGO stimulus; hits give high values.

For part of these data: Results with a measured potency or affinity are listed apart. Active and inactive are the calls of the source.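 Rule for the calls, unless noted: active = signal rise over 3 SD above mean of control wells given weak agonist, in both repeats and first screen; inactive = the rest.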

Short transient receptor potential channel 6 (Mus musculus), sequence (Q61143 whole entry, looked up): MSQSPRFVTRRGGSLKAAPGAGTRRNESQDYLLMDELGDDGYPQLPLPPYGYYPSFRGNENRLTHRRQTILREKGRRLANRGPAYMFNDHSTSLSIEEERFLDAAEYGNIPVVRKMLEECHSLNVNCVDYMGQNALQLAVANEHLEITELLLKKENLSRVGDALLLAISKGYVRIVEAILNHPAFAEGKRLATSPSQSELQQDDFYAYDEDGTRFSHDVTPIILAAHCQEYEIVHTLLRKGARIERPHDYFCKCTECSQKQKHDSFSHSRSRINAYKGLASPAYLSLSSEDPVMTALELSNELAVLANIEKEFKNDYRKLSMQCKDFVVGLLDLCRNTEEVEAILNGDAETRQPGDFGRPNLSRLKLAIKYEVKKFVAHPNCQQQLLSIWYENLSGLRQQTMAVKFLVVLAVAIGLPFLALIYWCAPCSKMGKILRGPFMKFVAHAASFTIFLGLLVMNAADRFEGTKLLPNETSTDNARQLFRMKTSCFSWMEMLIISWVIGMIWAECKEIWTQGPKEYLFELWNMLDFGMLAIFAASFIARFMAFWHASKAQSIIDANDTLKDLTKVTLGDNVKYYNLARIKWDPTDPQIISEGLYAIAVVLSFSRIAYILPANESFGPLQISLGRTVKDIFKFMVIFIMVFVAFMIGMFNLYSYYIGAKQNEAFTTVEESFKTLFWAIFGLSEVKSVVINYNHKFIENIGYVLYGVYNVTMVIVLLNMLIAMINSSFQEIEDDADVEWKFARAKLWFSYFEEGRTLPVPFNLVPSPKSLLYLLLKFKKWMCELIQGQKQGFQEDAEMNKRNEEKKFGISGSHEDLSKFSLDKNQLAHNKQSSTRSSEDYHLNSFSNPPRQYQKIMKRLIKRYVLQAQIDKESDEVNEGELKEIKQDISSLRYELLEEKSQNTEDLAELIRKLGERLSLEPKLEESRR

Consider `Cc1cccc(NC(=S)NCC(c2cccnc2)N(C)C)c1C` (stereo not given), for which the activation in experiment [1] is 82% (active); in [2] it was 106% (active). Moreover, the result in experiment [3], in [4], in experiment [5], in experiment [6], in experiment [7] and in [8] was inactive. For the same molecule, the molecule was classed as inactive in experiment [9], in experiment [10], in experiment [11], in [12], in experiment [13] and in experiment [14]. The outcome in experiment [15] and in experiment [16] was inactive.

With `CCCCCSc1nnc2c(n1)OC(c1cccn1C)N(C(C)=O)c1ccccc1-2` (stereo not given), the result in experiment [1], in experiment [2], in [3], in experiment [4], in experiment [5] and in experiment [6] was inactive. In addition, the result in [7], in experiment [8], in experiment [9], in experiment [10], in experiment [11] and in experiment [13] was inactive. In addition, the outcome in [14], in experiment [15] and in [16] was inactive. For the same molecule, the activation in experiment [12] is 18% (active).

As to `CN(CCOc1ccc(Cl)cc1)CC(O)c1ccccc1` (stereo not given), the activation in experiment [1] was 76% (active); in experiment [10], 52.5% (active); in [12] it was 13.9% (active). The result in experiment [2], in [3], in [4], in [5], in [6] and in experiment [7] was inactive. Also, the result in experiment [8], in [9], in [11], in experiment [13], in experiment [14] and in experiment [15] was inactive. Further, the result in experiment [16] was inactive.

Regarding `CC1CCCN(CCCNC(=O)c2ccc3c(c2)N(Cc2ccccc2F)C(=O)c2ccccc2S3(=O)=O)C1` (stereo not given), the activation was 125% (active) in [1], 68% (active) in [2] and 24.4% (active) in experiment [12]. For the same molecule, the result in experiment [3], in experiment [4], in experiment [5], in [6], in experiment [7] and in experiment [8] was inactive. The call in [9], in [10], in experiment [11], in experiment [13], in [14] and in [15] was inactive. Further, the result in experiment [16] was inactive.

Consider `O=C(C1CCCN(Cc2ccncc2)C1)N1CCc2ccccc2C1` (stereo not given), for which the activation is 204% (active) in experiment [1], 149% (active) in experiment [2], 27.5% (active) in experiment [10] and 84.2% (active) in [12]. Also, the outcome in experiment [3], in [4], in experiment [5], in experiment [6], in experiment [7] and in [8] was inactive. The call in experiment [9], in experiment [11], in [13], in experiment [14], in [15] and in [16] was inactive.

With `Cc1cc(C)n(-c2nc(SCCN(C)C)c3c4c(sc3n2)CCCC4)n1`, in experiment [1], the activation was 162% (active). In addition, the result in [2], in experiment [3], in experiment [4], in experiment [5], in experiment [6] and in experiment [7] was inactive. Further, the result in experiment [8], in [9], in experiment [10], in experiment [11], in [12] and in [13] was inactive. In addition, the result in experiment [14], in [15] and in experiment [16] was inactive.

As to `CC(=O)Nc1ccc(CN2CCCC(C(=O)c3cccc(C(F)(F)F)c3)C2)cc1` (stereo not given), the results for the activation in [1] and in experiment [10] were 96% (active) and 29.5% (active), respectively. The result in experiment [2], in experiment [3], in [4], in experiment [5], in experiment [6] and in experiment [7] was inactive. Moreover, the result in [8], in experiment [9], in experiment [11], in experiment [12], in [13] and in experiment [14] was inactive. Further, the result in experiment [15] and in experiment [16] was inactive.

For `O=C(c1sc2ccccc2c1Cl)N(Cc1ccco1)C1CCS(=O)(=O)C1` (stereo not given), the results for the activation in experiment [1] and in experiment [10] were 198% (active) and 57.5% (active), respectively. Further, the result in experiment [2], in [3], in [4], in experiment [5], in experiment [6] and in experiment [7] was inactive. For the same molecule, the outcome in [8], in experiment [9], in experiment [11], in experiment [12], in [13] and in experiment [14] was inactive. The outcome in experiment [15] and in experiment [16] was inactive.

As for `C=CCn1c(CCNC(=O)c2ccco2)nc2ccccc21`, the activation in experiment [1] was 165% (active); in [2], 70% (active); in experiment [12], 55% (active). The outcome in experiment [3], in [4], in [5], in experiment [6], in [7] and in experiment [8] was inactive. Besides, the call in experiment [9], in experiment [10], in [11], in experiment [13], in experiment [14] and in [15] was inactive. Moreover, the result in experiment [16] was inactive.

Consider `CCCC(=O)NC(C)C(c1cccs1)N1CCN(c2ccccc2)CC1` (stereo not given), for which the outcome in [1], in experiment [2], in experiment [3], in [4], in experiment [5] and in [6] was inactive. For the same molecule, the result in [7], in experiment [8], in experiment [9], in experiment [11], in [12] and in experiment [13] was inactive. Further, the result in experiment [14], in experiment [15] and in experiment [16] was inactive. In addition, the activation in experiment [10] is 38.5% (active).

`CCn1c(N2CCN(C(=O)Nc3ccc(F)cc3)CC2)nc2ccccc21`: the activation is 119% (active) in experiment [1], 41% (active) in [10] and 28.1% (active) in experiment [12]. Also, the outcome in experiment [2], in experiment [3], in [4], in experiment [5], in experiment [6] and in experiment [7] was inactive. Further, the outcome in [8], in experiment [9], in [11], in experiment [13], in experiment [14] and in [15] was inactive. Besides, the result in experiment [16] was inactive.

Regarding `O=C(NNC(=S)NC(=O)C12CC3CC(CC(C3)C1)C2)c1ccncc1`, the activation in experiment [1] is 192% (active); in experiment [12] it was 126% (active); in [15], 44.2% (active). For the same molecule, the outcome in [2], in [3], in experiment [4], in [5], in [6] and in experiment [7] was inactive. For the same molecule, the outcome in [8], in experiment [9], in experiment [10], in experiment [11], in experiment [13] and in experiment [14] was inactive. For the same molecule, in experiment [16], the result was inactive.

Regarding `CCn1c(N)[n+](CC(=O)Nc2ccc(SC(F)F)cc2)c2ccccc21`, the activation in experiment [1] is 200% (active); in experiment [12], 10.3% (active). For the same molecule, the outcome in [2], in experiment [3], in experiment [4], in experiment [5], in experiment [6] and in experiment [7] was inactive. In addition, the outcome in [8], in [9], in experiment [10], in experiment [11], in [13] and in experiment [14] was inactive. For the same molecule, the result in experiment [15] and in [16] was inactive.

On to `CNC[C@H](CC1CCCCC1)NC[C@H](Cc1ccccc1)NCCC12CC3CC(CC(C3)C1)C2`, for which the activation in experiment [1] is 219% (active); in experiment [12], 63.4% (active); in [15] it was 51.7% (active). For the same molecule, the outcome in [2], in experiment [3], in [4], in experiment [5], in experiment [6] and in experiment [7] was inactive. In addition, the result in [8], in experiment [9], in experiment [10], in experiment [11], in experiment [13] and in experiment [14] was inactive. Moreover, in experiment [16], the result was inactive.

Regarding `CCN1C(=O)c2cccc3c(S(=O)(=O)Nc4ccccc4OC)ccc1c23`, the outcome in experiment [1], in [2], in experiment [3], in experiment [4], in experiment [5] and in experiment [6] was inactive. Moreover, the result in experiment [7], in experiment [8], in [9], in [10], in experiment [11] and in experiment [12] was inactive. Moreover, the result in experiment [13], in experiment [14], in [15] and in [16] was inactive.
